The text below walks through data of PubChem BioAssay (NCATS).

A short description of assay [1]: Primary qHTS for inhibitors of nuclear receptor binding SET domain protein 2 (NSD2) in an isogenic RCH-ACV NSD2 p.E1099K mutant (9B) (AID 1645876). Note: potency is the fitted concentration of half-maximal effect; nearly all actives have a fitted effect of over 70% in size. In general terms: Quantitative high-throughput screening tests each substance at several concentrations.
A short description of assay [2]: Primary qHTS for inhibitors of nuclear receptor binding SET domain protein 2 (NSD2) in an RCH-ACV wild type WT cells (2C) (AID 1645877). Note: potency is the fitted concentration of half-maximal effect; nearly all actives have a fitted effect of over 70% in size.
For assay [3], the target named is Glutathione peroxidase 1 (Homo sapiens) (UniProt P07203). Kind of assay: Primary qHTS Assay for Inhibitors of Recombinant Selenoprotein Glutathione Peroxidase 1 (GPX1) (AID 1845191). Note: nearly all actives have a fitted effect of over 65% in size. A digest of the protocol: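 10 nM GPX1 + cpd, 30 min RT; start w/ 1 mM GSH, 0.5 mM cumene hydroperoxide, 0.5 mM NADPH, 100 nM GR, 0.01% BSA; buffer 50 mM Tris-HCl pH 7.5, 2 mM EDTA, 150 mM NaCl; Fl 340/450, 0 & 15 min.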

Assay [4] concerns the target Phospholipid hydroperoxide glutathione peroxidase GPX4 (Homo sapiens) (UniProt P36969). Put plainly: Primary qHTS Assay for Inhibitors of Recombinant Selenoprotein Glutathione Peroxidase 4 (GPX4) (AID 1845192). For activity change, negative = inhibition: % is set by controls: 0 for no effect and ±100 for the full control effect. Note: nearly all actives have a fitted effect of over 65% in size. Note: potency is the fitted concentration of half-maximal effect. To be noted: outcome: dose series up to 50 µM unless noted. A digest of the protocol: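 NADPH consumption, followed by fluorescence at 340/450 nm between 0 and 15 min, reports GPX4 activity via coupled glutathione reductase (100 nM). Enzyme 200 nM was pre-exposed to compound 30 min; 0.5 mM cumene hydroperoxide and 1 mM GSH served as substrates.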

A short description of assay [5]: qHTS drug screen for cell cycle checkpoint inhibitors in PARPi-resistant BRCA-mutant ovarian cancer cell lines. (AID 1963452; calls by dose curve; note: potency is the fitted concentration of half-maximal effect). The conditions noted are these: PEO1/OlaR viability, CellTiter-Glo luminescence, 96 h; for Z-AUC: stronger effect = lower value. The method in brief:
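PEO1, PEO4 and PEO1/OlaR ovarian cancer cells, 600 per well, exposed 96 h at 37C to a dilution series. Viability read by CellTiter-Glo luminescence, normalized to DMSO and empty wells; activity summarized as Z-AUC.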

A short description of assay [6]: qHTS assay to identify inhibitors of the type 1 interferon - major histocompatibility complex class I in skeletal muscle: Counter screen cell viability and HiBit confirmation (AID 1347412). For activity change, negative = inhibition: % is set by controls: 0 for no effect and ±100 for the full control effect. For all read-outs here: nearly all actives have a fitted effect of over 60% in size. Note: potency is the fitted concentration of half-maximal effect. The conditions noted are these: iHSKM muscle cells + IFN-b, HiBiT or CellTiter-Glo, 24 h; for activity change, negative = inhibition: at 45.9 µM (top of the series). The method in brief: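 HLA-B*08:01–HiBiT knock-in immortalized human myoblasts (C25cl48) stimulated with 4.0 ng/ml human IFN-beta and dosed with compound in a 12-point 1:3 titration (top final 46 uM). After 24 hrs at 37 C, HiBiT lytic luminescence or CellTiter Glo ATP read out.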

Assay [7] is described as follows: qHTS to identify inhibitors of the type 1 interferon - major histocompatibility complex class I in skeletal muscle: primary screen against the NCATS Mechanism Interrogation Plate v5.0 (MIPE) Libary (AID 1347411).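 Note: plate controls were vehicle for no effect and reference inhibitor for full effect; nearly all actives have a fitted effect of over 65% in size.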 A digest of the protocol: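 Immortalized human C25cl48 myoblasts with HiBit knocked into endogenous HLA-B*08:01 were stimulated with 4.0 ng/ml IFN-beta and exposed to compounds (11-point 1:3 titration, top 46 uM final) for 24 hrs at 37 C; HiBiT lytic luminescence measured.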

[8] abbreviates: measured here: PEO1 parental Z-AUC.

Each structure is given as a SMILES string. Records with an inconclusive call do not appear. Activity calls are given as the source filed them. Unless noted, calls come from the whole dose curve; as a rule, active = well fitted curve in the direction sought with a large enough effect; inconclusive = small, poorly fitted or top-dose-only effect, or another doubt; inactive = no such curve, though single readings can be large; an effect the other way counts as inactive or inconclusive.

Chain of Glutathione peroxidase 1 (Homo sapiens) (P07203 whole entry, looked up): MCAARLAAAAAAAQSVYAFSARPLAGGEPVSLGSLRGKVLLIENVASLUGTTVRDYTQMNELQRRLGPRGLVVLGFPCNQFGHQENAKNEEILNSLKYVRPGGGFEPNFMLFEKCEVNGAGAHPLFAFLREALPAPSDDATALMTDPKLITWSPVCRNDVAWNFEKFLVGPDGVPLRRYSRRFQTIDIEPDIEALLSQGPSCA
Chain of Phospholipid hydroperoxide glutathione peroxidase GPX4 (Homo sapiens) (P36969 whole entry, looked up): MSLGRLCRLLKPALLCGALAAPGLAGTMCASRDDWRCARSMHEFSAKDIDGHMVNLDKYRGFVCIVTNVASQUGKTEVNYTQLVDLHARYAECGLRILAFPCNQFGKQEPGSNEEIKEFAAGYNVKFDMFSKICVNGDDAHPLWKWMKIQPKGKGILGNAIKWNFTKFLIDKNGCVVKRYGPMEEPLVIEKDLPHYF

On to `CCC(=C/[C@H](C)C/C=C/C(C)=C/[C@@H](C)C(=O)[C@@H](C)[C@H](O)[C@@H](C)C/C(C)=C/C(=O)O)/C=C/[C@@H]1OC(=O)C=C[C@@H]1C`, for which the Potency was 0.0042 µM (active) in assay [1]; 0.0042 µM (active) in assay [2]; 10.1 µM (active) in assay [4]; 6.92 µM (active) in assay [5]; 0.0031 µM (active) in assay [6] (HiBiT). Moreover, the Potency result in assay [3] is “inactive”. Besides, the Z-AUC was -4.05 in assay [5] (setting [8]) and -3.51 in assay [5] (measured here: PEO4 Z-AUC). In addition, the activity change, negative = inhibition in assay [6] (Viability) is -3.47% (inactive).

Consider `CN1C(=O)N(c2cc(Cl)cc(Cl)c2)C(=O)[C@]12CN(Cc1cc(C(=O)O)cs1)C[C@H]2c1ccc(C#N)cc1`, for which the Potency result in assay [7] and in assay [3] was “inactive” each time. In addition, the Z-AUC in assay [5] is 0.948 (inactive); in assay [5] (setting [8]), 1.08; in assay [5] (measured here: PEO4 Z-AUC) it was 0.897.

Turning to `NC(=S)N/N=C/c1ncccc1N`, the Potency result in assay [7] and in assay [3] was “inactive” in each case. The Z-AUC in assay [5] is 0.978 (inactive); in assay [5] (setting [8]) it was 0.81; in assay [5] (measured here: PEO4 Z-AUC), 0.897.

As to `CC#CC(=O)N1CC[C@@H](n2c(=O)n(-c3ccc(Oc4ccccc4)cc3)c3c(N)ncnc32)C1`, the Potency in assay [1] is 6.61 µM (active); in assay [2], 16.6 µM (active). The Potency result in assay [3] and in assay [4] was “inactive” in each case. In addition, the Z-AUC in assay [5] is 1.04 (inactive); in assay [5] (setting [8]), 0.828; in assay [5] (measured here: PEO4 Z-AUC), 1.1. Moreover, the results for the activity change, negative = inhibition in assay [6] (HiBiT) and in assay [6] (Viability) were -23.5% (inactive) and -0.0272% (inactive), respectively.

As to `O=C(/C=C/c1ccc(CN(CCO)CCc2c[nH]c3ccccc23)cc1)NO`, the Potency in assay [1] is 0.132 µM (active); in assay [2] it was 0.132 µM (active); in assay [5], 0.174 µM (active); in assay [6] (HiBiT) it was 0.198 µM (active). In addition, the Potency result in assay [3] and in assay [4] was “inactive” each time. For the same compound, the Z-AUC in assay [5] (setting [8]) is -1.35; in assay [5] (measured here: PEO4 Z-AUC), -1.27. Besides, the activity change, negative = inhibition in assay [6] (Viability) is -12.6% (inactive).

As for `N#C/C(=C1/Nc2ccccc2S1)c1ccnc(OCc2ccc(CN3CCOCC3)cc2)n1`, in assay [7], the Potency entry is “inactive”. For the same compound, the results for the Z-AUC in assay [5], in assay [5] (setting [8]) and in assay [5] (measured here: PEO4 Z-AUC) were 0.822 (inactive), 0.219 and -0.057, respectively.

In the case of `C/C=C1\NC(=O)[C@H]2CSSCCC=C[C@H](CC(=O)N[C@H](C(C)C)C(=O)N2)OC(=O)[C@H](C(C)C)NC1=O`, in assay [6] (HiBiT), the Potency was 0.0004 µM (active). Also, in assay [6] (Viability), the activity change, negative = inhibition was -27.6% (inactive).

`COC(=O)N(CC(=O)O)Cc1cccc(OCc2nc(-c3ccc(Cl)cc3)oc2C)c1`: the Potency result in assay [7] and in assay [3] was “inactive” in each case. The values for the Z-AUC in assay [5], in assay [5] (setting [8]) and in assay [5] (measured here: PEO4 Z-AUC) were 1.24 (inactive), -0.00269 and 0.458, respectively.

As for `NC(=O)c1cnc2[nH]ccc2c1NC1C2CC3C[C@H]1CC(O)(C3)C2` (stereo partly drawn), the Potency was 9.34 µM (active) in assay [1], 9.34 µM (active) in assay [2] and 2.22 µM (active) in assay [6] (HiBiT). The Potency entry in assay [3] is “inactive”. Also, the Z-AUC was 0.584 (inactive) in assay [5], 0.594 in assay [5] (setting [8]) and 0.746 in assay [5] (measured here: PEO4 Z-AUC). Further, the activity change, negative = inhibition in assay [6] (Viability) is -16.1% (inactive).

With `CC[C@@H](Oc1cccc(CN(CCCOc2ccc(OC)cc2)c2nc3ccccc3o2)c1)C(=O)O`, in assay [7], the Potency entry is “inactive”. In addition, the Z-AUC was 1.26 (inactive) in assay [5], 0.312 in assay [5] (setting [8]) and 0.341 in assay [5] (measured here: PEO4 Z-AUC).

Consider `CCS(=O)(=O)Nc1ccc(Oc2ccc(F)cc2F)c(-c2cn(C)c(=O)c3[nH]ccc23)c1`, for which the Potency is 0.0132 µM (active) in assay [1], 0.0074 µM (active) in assay [2], 0.0389 µM (active) in assay [5] and 0.0557 µM (active) in assay [6] (HiBiT). The Potency result in assay [3] is “inactive”. For the same compound, the Z-AUC was -1.41 in assay [5] (setting [8]) and -1.58 in assay [5] (measured here: PEO4 Z-AUC). The activity change, negative = inhibition in assay [6] (Viability) was -28.2% (inactive).
